From PubChem BioAssay AID651812 (National Center for Advancing Translational Sciences (NCATS), 2012) come the findings set out here.

Among all 2,100 compounds or so, about 650 (31%) were called active. Another 16% or so got no clear call; they are omitted. Calls follow the shape of the dose curve; as a rule, active = well fitted inhibition curve with a large enough effect; inconclusive = small, poorly fitted or top-dose-only effect; inactive = flat fitted curve, though single readings scatter. The list shows a part of the results. Entries that show only a call come without a potency.
Potency is read from the fitted curve at half-maximal effect.

A short description of this assay: qHTS for inhibitors of Vif-A3G interactions: Cherry picks. Also: nearly all actives have a fitted effect of over 80% in size. The conditions noted are these: HeLa A3G-eYFP + Vif (tagged APOBEC3G with the HIV-1 protein that degrades it), 24 h; Potency: eYFP fluorescence increase; series mostly up to 36.9 µM. An excerpt: The recent discovery and characterization of host restriction factors, which provide a potent defense to invading retroviruses, has provided new targets for antiviral drug development. APOBEC3G (A3G) and APOBEC3F (A3F) are potent cytidine deaminases that block HIV-1 replication; HIV-1 expresses the Vif protein, which counteracts A3G and A3F by binding to them and inducing their proteasomal degradation. The Vif-A3G and Vif-A3F interactions provide two potential targets for development of small molecules which can interfere with the ability of Vif to degrade A3G or A3F. […] To identify inhibitors that can interfere with Vif mediated degradation of A3G and A3F, we have developed Hela cell lines that stably express A3G or A3F tagged with eYFP at the C-terminal end (A3G-eYFP or A3F-eYFP, respectively) and Vif. In the absence of an inhibitor, Vif induces degradation of A3G-eYFP and A3F-eYFP, and the cells are not fluorescent. In the presence of an inhibitor, it is expected that Vif will be unable to degrade A3G-eYFP and/or A3F-eYFP, resulting in an increase in yellow fluorescence. In this assay, Vif A3G was screened against the cherry picks ordered from the MLSMR. NIH Chemical Genomics Center [NCGC] NIH Molecular Libraries Probe Centers Network [MLPCN] MLPCN Grant: MH093245 Assay Submitter (PI): Vinay Pathak, National Cancer Institute
A3G-Vif cells were harvested from T225 flask and resuspended in phenol free OPTI-MEM medium with 5% FBS. Then 5 uL of 140,000 cells/mL resuspended cells was dispensed into each well of low base Aurora COC 1,536-well plates (black walled, clear bottom) using a Multidrop Combi dispenser. After overnight culture at 37 deg C with 5% CO2, a total of 23 nL of compounds at 5 selected concentrations from the NPC or positive control (2 mM stock of MG132) in DMSO was transferred to each well of the assay plate using a pintool (Kalypsys, San Diego, CA), and the plates were further incubated at 37 deg C with 5% CO2 for 24 hours. After that, the plates were measured on Acumen Explorer (TTP Lab Tech). The fluorescence was detected by 488 nm/Ex and […].
In general terms: In qHTS, concentration-response curves come from the screen itself.
Take `CN1C(=O)N(C)c2ccc(C=O)c3cccc1c23`: the Potency result was “inactive”. `CCN(CC)c1ccc(/C=C/c2ccncc2)cc1`: the Potency is 16.4 µM (active). In the case of `O=C(N/N=C/c1ccc(Cl)cc1)c1cc2c(s1)-c1ccccc1CC2`, the Potency result was “inactive”. Under `CC(C)(C)OC(=O)NC(Cc1ccccc1)C(=O)N1CCC(C(=O)NCC(=O)Nc2ccc(F)cc2)CC1` (stereo unspecified) stands 18.4 µM (active). In the case of `O=[N+]([O-])c1ccc(N=Nc2ccc(O)c3ccccc23)cc1` it was “inactive”; in that of `c1ccc(-c2cnn3c(-c4ccccc4)c(-c4ccccc4)nc3n2)cc1`, 3.66 µM (active). Consider `Cc1ccc(S(=O)(=O)CCSc2nc(C)cc(C(F)(F)F)c2C#N)cc1`, for which the Potency is 14 µM (active). Regarding `CC(C)(C)c1ccc(Cn2c(=O)cnc3ccccc32)cc1`, the Potency result was “inactive”. Regarding `CCOc1ccc(N/C=C/C(=O)c2cc(OC)c(OC)c(OC)c2)cc1`, the Potency entry was “inactive”. For the molecule `C=CCOC(=O)C1=C(C)NC(C)=C(C(=O)OCC=C)C1c1cn(-c2ccccc2)nc1-c1ccco1`, the Potency entry is “inactive”.

As to `C/C(=N\NC(N)=S)C12CC3CC(CC(C3)C1)C2`, the Potency result is “inactive”. As for `CCCCN(C(=O)c1ccc([N+](=O)[O-])s1)c1c(N)n(CCCC)c(=O)[nH]c1=O`, the Potency entry was “inactive”. Under `O=[N+]([O-])c1ccc(N2CCN(Cc3ccccc3)CC2)c2c1no[n+]2[O-]` stands 15.8 µM (active); under `COc1ccc(CNCC(=O)Nc2ccccc2-n2cccc2)cc1`, “inactive”; under `N#C/C(=C\c1ccc(-c2ccc(F)cc2F)o1)c1nc2ccccc2[nH]1`, 20.6 µM (active).

As for `C=CCOC(=O)C1=C(C)Nc2nnnn2C1c1cccs1` (stereo unspecified), the Potency entry is “inactive”. Consider `Cn1c(-c2ccccc2)cc2c3no[n+]([O-])c3ccc21`, for which the Potency result was “inactive”. With `CCN(CC)c1nc(C=Cc2ccc(N(C)C)cc2)c2nccnc2n1`, the Potency was 2.06 µM (active). For the molecule `Cc1cc(NC(=O)/C(C#N)=C\c2ccc(-c3ccc(SC(F)F)cc3)o2)n(-c2ccccc2)n1`, the Potency was 14.6 µM (active).

As for `COc1cccc(Nc2nc(Nc3ccc(Cl)c(C(=O)O)c3)nc(C)c2[N+](=O)[O-])c1`, the Potency result is “inactive”. For the molecule `CN(C)c1ccc2ccc3cccc4ccc1c2c34`, the Potency was 14.6 µM (active).

Regarding `CNCC(O)Cn1c2c(c3ccccc31)CCCC2` (stereo unspecified), the Potency result is “inactive”. For `COc1cccc(/C(O)=C/c2nc3ccc(C(=O)NCCc4ccc(Cl)cc4)cc3[nH]c2=O)c1`, the Potency is 16.4 µM (active). In the case of `Nc1c(C(=O)Nc2ccc(S(=O)(=O)N3CCCC3)cc2)sc2nc3cc4c(cc3cc12)CCC4` it was 8.2 µM (active). Regarding `COc1ccc(C(=O)C[n+]2cc(Br)cc3ccccc32)cc1`, the Potency was 20.6 µM (active). In the case of `O=C(N/N=C/c1cccc(F)c1)c1cc(-c2ccco2)nc2ccccc12`, the Potency entry is “inactive”. For `CC[n+]1ccc(/C=C/c2c[nH]c3ccccc23)cc1`, the Potency is 14.6 µM (active).

In the case of `O=C(c1[nH]c(C(F)(F)F)nc1-c1ccccc1)N1CCN(c2cccc(C(F)(F)F)n2)CC1`, the Potency result was “inactive”.

In the case of `O=C1[C@@H]2[C@@H](CN3CN(c4ccccc4)N=C(c4ccccc4)[C@@]23c2ccccc2)C(=O)N1c1ccccc1`, the Potency entry was “inactive”. Take `CCN(CC)S(=O)(=O)c1cc([N+](=O)[O-])ccc1N=Nc1c(O)[nH]c2ccccc12`: the Potency was 20.6 µM (active). `Cc1cc(NC(=O)CSc2nc3c(C)cccc3cc2C#N)no1`: the Potency was 20.6 µM (active).

Turning to `N=C1C(c2nc3ccccc3[nH]2)=C(O)CN1c1ccccc1`, the Potency result was “inactive”. With `Cc1ccc(N=Cc2c(O)n(-c3nccs3)c(=O)c3ccccc23)c(C)c1`, the Potency was 16.4 µM (active). Consider `O=C(C[n+]1cccc2cc(Cl)ccc21)c1ccc(I)cc1`, for which the Potency was 20.6 µM (active).

`O=C1/C(=C\c2cc([N+](=O)[O-])ccc2O)SC(=S)N1Cc1ccc(Cl)cc1`: the Potency was 18.4 µM (active). Turning to `COc1cc2c(cc1OC)C(C)N(C(=O)c1cc(Cl)nc(Cl)c1)CC2` (stereo unspecified), the Potency result is “inactive”.

In the case of `CSC1=NC(C(Cl)(Cl)Cl)N=C(c2ccccc2)N1` (stereo unspecified), the Potency result is “inactive”. Take `CCOc1ccc(C(=O)C(CCC(CN(C)C)C(=O)c2ccc(OCC)cc2)CN(C)C)cc1` (stereo unspecified): the Potency entry is “inactive”. For `CC(C)NC(=S)N/N=C/c1sc(N2CCCCC2)nc1-c1cccs1`, the Potency was 23.1 µM (active). In the case of `CCN(CC(=O)Nc1ccccc1-c1ccccc1)Cc1nc2ccccc2c(=O)[nH]1` it was “inactive”; in that of `Nc1nn(-c2ccccc2)c(N)c1N=Nc1ccccc1`, “inactive”. In the case of `CCN1/C(=C/C=C2/SC(=Nc3cccc4ncccc34)N(C)C2=O)Sc2ccccc21` it was 16.4 µM (active); in that of `CN(NC(=O)c1ccccc1)c1nc2ccccc2nc1C(F)(F)F`, “inactive”.

Take `O=C(NC1CC1)c1cccc2c1C(=O)c1ccc(N3CCC(Cc4ccccc4)CC3)cc1S2(=O)=O`: the Potency was 23.1 µM (active). As for `Cc1sc2ncnc(N=Nc3c(O)[nH]c4ccccc34)c2c1C`, the Potency was 16.4 µM (active). As to `CO/N=C\CC(=O)Nc1ccc(Cl)c(Cl)c1`, the Potency entry is “inactive”. `CC1CCN(c2ccc3c(c2)S(=O)(=O)c2cccc(C(=O)NCc4cccc(F)c4)c2C3=O)CC1`: the Potency is 14 µM (active). In the case of `O=C(N/N=C/c1cccs1)c1n[nH]c2c1CCC2` it was “inactive”; in that of `COc1cccc(N2CCN(Cc3nc4scc(-c5ccccc5)c4c(=O)[nH]3)CC2)c1`, “inactive”; in that of `C=C1C(=O)O[C@H]2C1CC[C@@](C)(O)C13C=CC(C)(C21)C1(C3)C(=O)O[C@@H]2C3C(C)=CCC3[C@](C)(O)C[C@H](OC(C)=O)C21` (stereo partly specified), “inactive”.

For `O=C(/C(=C/c1ccc(Cl)cc1)c1nc2ccccc2[nH]1)c1cccs1`, the Potency entry was “inactive”. Regarding `CCN(CC)c1ccc(/C=N/NC(=S)NC)c(O)c1`, the Potency entry is “inactive”. On to `CC(C)OC(=O)c1cc(C(=O)c2cc(F)ccc2O)coc1=N`, for which the Potency is 20.6 µM (active). In the case of `COc1ccc(N=Cc2c(O)c3ccccc3n2C(C)=O)cc1`, the Potency was 18.4 µM (active). On to `O=Nc1ccc(O)c2ncccc12`, for which the Potency entry is “inactive”. Turning to `O=C(NC(=S)N1CCN(C2CCCCC2)CC1)c1ccccc1`, the Potency entry is “inactive”.

As for `N#C/C=C/N1CCN(C(=O)c2ccco2)CC1`, the Potency entry is “inactive”. As for `O=C1/C(=C/c2ccc([N+](=O)[O-])cc2)Oc2cc(O)ccc21`, the Potency entry was “inactive”. Take `CCCCOc1ccc(-c2nnn(CC(=O)NCc3ccco3)n2)cc1`: the Potency result is “inactive”. Turning to `COc1ccc(NC(=O)CN2C(=O)C3(SCC(=O)N3c3ccccc3)c3ccccc32)cc1Cl` (stereo unspecified), the Potency entry is “inactive”. Turning to `Cc1nc2c3cc(F)ccc3n(Cc3ccccc3)c2s1`, the Potency entry was “inactive”. `CCCCCCN1C[C@H](O)[C@@H](n2cc(COC(=O)c3ccccc3)nn2)C[C@@H]1c1ccc(C)cc1`: the Potency result is “inactive”. Regarding `Cc1cc(C)c(C(=O)N(CCN(C)C)CC2CCCN(Cc3ccccc3F)C2)o1` (stereo unspecified), the Potency result was “inactive”. Take `Cc1cccc(-n2c(N)c(-c3nc4ccccc4n3C)c3nc4ccccc4nc32)c1`: the Potency result was “inactive”. With `O=[N+]([O-])c1ccc(N/N=C\c2cccn2-c2ccccc2)nc1`, the Potency entry is “inactive”. As to `O=C1S/C(=C/c2ccc(N3CCOCC3)o2)C(=O)N1Cc1c(F)cccc1Cl`, the Potency is 4.44 µM (active).

Turning to `Cc1cc(C(F)(F)F)c(C#N)c(SCC(=O)Nc2nc3ccccc3s2)n1`, the Potency is 18.4 µM (active). In the case of `CCOc1cc(C)nc(NCc2ccccc2)n1`, the Potency entry was “inactive”. With `Cc1ccc(NC(=O)/C=C/c2ccc([N+](=O)[O-])s2)cc1`, the Potency is 7.31 µM (active). Turning to `Cc1cccc(CSc2nc(-c3cccs3)ccc2C#N)c1`, the Potency result was “inactive”. Turning to `Cc1cc2cc(C#N)c(SCC(=O)Nc3nonc3C)nc2cc1C`, the Potency was 14.6 µM (active). Regarding `Cc1ccc2nc(C)c(C(=O)NN=C3CCCCCC3)n2c1`, the Potency entry is “inactive”.

In the case of `Cc1ccc(S(=O)(=O)N2CCCCC2)cc1NC(=O)Cn1ncc(Cl)c(Cl)c1=O`, the Potency result is “inactive”. `O=C(NC(=S)Nc1c(Cl)cc(Cl)cc1Cl)c1ccccc1`: the Potency result was “inactive”.

Take `CC1=CC(C)(C)NC(=S)N1c1ccc2ccccc2c1`: the Potency result is “inactive”.

For the molecule `COc1ccc(-c2nc3c4ccccc4ccn3c2Cc2ccsc2)cc1OC`, the Potency result was “inactive”.

Take `Cc1cc(C)c(/C=C2\C(=O)Nc3ccccc32)[nH]1`: the Potency is 18.4 µM (active).

As for `CCOC(=O)C(C(=O)OCC)C(Nc1cccc(Br)c1)c1ccccc1` (stereo unspecified), the Potency entry was “inactive”. In the case of `C[n+]1ccc(/C=C/c2c[nH]c3ccccc23)cc1` it was 11.6 µM (active). For the molecule `Cc1ccc(O)c(NC(=O)c2cc(-c3ccccc3O)no2)c1`, the Potency is 20.6 µM (active). For `N#CCc1ccc(NC(=O)/C=C/c2ccc([N+](=O)[O-])o2)cc1`, the Potency was 8.2 µM (active). In the case of `CCC(C)[C@H](NC(=O)N1CC(=O)Nc2ccccc21)C(=O)Nc1ccccc1C` (stereo partly specified), the Potency entry was “inactive”.

With `COc1ccc(NC(=O)c2ccc3c(c2)c(C)c(C)n3Cc2ccc(F)cc2)cc1`, the Potency entry is “inactive”. In the case of `O=C(C(=Cc1ccccc1)CN1CCCCC1)c1ccccc1` it was “inactive”; in that of `O=C(NC12CC3CC(CC(C3)C1)C2)c1ccc([N+](=O)[O-])o1`, “inactive”; in that of `CC(C)c1ccc(C(=O)NCCCNC(=O)c2cnccn2)cc1`, “inactive”.

In the case of `CCOC(=O)c1cc(-c2ccccc2)sc1NC(=S)Nc1cc(C)ccn1`, the Potency is 10.3 µM (active). Regarding `COc1cccc(C2=CC(c3cc(Br)ccc3F)n3nnnc3N2)c1` (stereo unspecified), the Potency entry was “inactive”. Turning to `C/C(=N\NC(=O)c1cc(C)nc2ccccc12)c1ccncc1`, the Potency result was “inactive”.

Turning to `CN(C)c1ccc(/C=C/c2ccnc3cc(Cl)ccc23)cc1`, the Potency was 13 µM (active). Take `c1ccc2c(-c3nc4ccccc4[nH]3)cccc2c1`: the Potency result was “inactive”. For `O=C(/C=C/c1ccncc1)c1cc(Cl)ccc1O`, the Potency entry is “inactive”. Under `O=C(O)c1ccccc1/C=N/Nc1ccc(S(=O)(=O)N2CCOCC2)cc1[N+](=O)[O-]` stands “inactive”; under `CCOC(=O)C1CCCN(C(=O)c2ccc3nc(-c4cccc(OC)c4)oc3c2)C1` (stereo unspecified), “inactive”; under `CN1CCCc2cc(/C=C/c3ccnc4ccccc34)ccc21`, 5.17 µM (active). Take `N#C/C(=C/c1ccc(-c2ccc([N+](=O)[O-])cc2)o1)C(=O)Nc1nc(-c2cccs2)cs1`: the Potency entry is “inactive”.
